Results on 43 compounds are retold here after paper PMC4336329 (PLoS ONE, 2015).

Molecules are shown by their SMILES. In all, about 310,000 compounds went through this assay and about 14,000 (4.5%) showed an effect of 50% or more. The effect is printed as a negative number. The list comes from a sample in which strong results are over-represented; it also holds similar structures and randomly drawn compounds.
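Further: peak tail current of the secondary pulse compared with the same well before compound.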

The target of this test is human ether-à-go-go-related gene (hERG) potassium channel (human, UniProt Q12809). As to the kind of experiment: primary screen, population patch clamp on CHO cells stably expressing hERG; higher = less effect of the substance.
Chain of human ether-à-go-go-related gene (hERG) potassium channel (Q12809 whole entry, looked up): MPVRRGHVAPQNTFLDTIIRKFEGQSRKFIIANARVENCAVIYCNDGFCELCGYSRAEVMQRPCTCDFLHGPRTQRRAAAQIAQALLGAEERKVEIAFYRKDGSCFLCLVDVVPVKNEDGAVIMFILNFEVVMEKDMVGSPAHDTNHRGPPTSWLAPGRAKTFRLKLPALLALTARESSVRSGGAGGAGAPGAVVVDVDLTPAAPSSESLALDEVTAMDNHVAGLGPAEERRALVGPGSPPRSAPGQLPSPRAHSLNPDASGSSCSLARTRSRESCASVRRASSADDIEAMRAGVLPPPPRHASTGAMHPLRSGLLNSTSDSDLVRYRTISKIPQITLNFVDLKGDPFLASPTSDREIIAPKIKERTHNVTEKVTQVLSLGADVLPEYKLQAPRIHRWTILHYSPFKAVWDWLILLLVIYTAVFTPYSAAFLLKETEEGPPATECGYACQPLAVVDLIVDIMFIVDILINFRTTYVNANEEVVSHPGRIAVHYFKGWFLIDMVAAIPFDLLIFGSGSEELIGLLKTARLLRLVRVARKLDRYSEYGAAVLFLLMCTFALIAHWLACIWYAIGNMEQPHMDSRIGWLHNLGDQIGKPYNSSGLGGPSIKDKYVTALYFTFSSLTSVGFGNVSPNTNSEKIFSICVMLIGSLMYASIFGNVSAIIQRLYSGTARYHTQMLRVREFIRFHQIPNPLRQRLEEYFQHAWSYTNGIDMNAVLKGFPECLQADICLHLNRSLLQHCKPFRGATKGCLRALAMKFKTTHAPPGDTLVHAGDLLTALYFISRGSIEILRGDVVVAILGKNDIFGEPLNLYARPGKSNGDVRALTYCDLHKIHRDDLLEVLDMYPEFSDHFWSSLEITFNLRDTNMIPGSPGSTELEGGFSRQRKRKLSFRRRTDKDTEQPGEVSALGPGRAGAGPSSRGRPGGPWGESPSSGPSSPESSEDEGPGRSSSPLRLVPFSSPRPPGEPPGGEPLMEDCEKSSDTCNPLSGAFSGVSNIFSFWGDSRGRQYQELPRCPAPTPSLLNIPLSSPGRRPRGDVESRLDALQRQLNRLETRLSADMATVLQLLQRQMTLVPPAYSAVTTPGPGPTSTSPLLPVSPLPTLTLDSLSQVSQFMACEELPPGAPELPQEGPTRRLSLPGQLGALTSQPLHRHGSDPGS
Turning to `O=C(Nc1cccc2ncccc12)c1ccc(-c2ccc(Cl)cc2Cl)o1`, the “hERG current change (%, negative = inhibition) at 10uM” value is given as -7.06%.

With `COc1ccccc1OCc1cc(C(=O)N2CCN(C)C(c3ccccc3)C2)no1` (stereo not shown), the “hERG current change (%, negative = inhibition) at 10uM” value is reported as -61.1%.

Consider `COC(=O)CCc1nc2cc(Cl)ccc2n(Cc2ccccc2)c1=O`, for which the “hERG current change (%, negative = inhibition) at 10uM” value was -23.1%.

For `CN(NC1OC(=O)c2ccccc21)c1ccc(C(F)(F)F)cc1[N+](=O)[O-]` (stereo not shown), the “hERG current change (%, negative = inhibition) at 10uM” value is given as 34.2%.

For the compound `COC(=O)C1=C(C)N(CC2CC2)C(=NCc2cccc(Cl)c2)N[C@H]1c1ccccc1`, the “hERG current change (%, negative = inhibition) at 10uM” value is reported as -72.3%.

In the case of `CCOc1ccc(S(=O)(=O)Nc2cccc(C(=O)NCC(c3ccccc3)N(C)C)c2)cc1` (stereo not shown), the “hERG current change (%, negative = inhibition) at 10uM” value is -12%.

On to `Cc1ccccc1-c1cc(C(=O)N2CCCC2)c2ccccc2n1`, for which the “hERG current change (%, negative = inhibition) at 10uM” value stood at -47.9%.

On to `C[C@@H](C(=O)NCC1CC1)[C@H]1C[C@]1(C)[C@H](NC(=O)OCc1ccccc1)c1ccccc1`, for which the “hERG current change (%, negative = inhibition) at 10uM” value is recorded as -7.08%.

As for `O=C(O)c1cc([N+](=O)[O-])ccc1C(=O)Nc1ccccc1`, the “hERG current change (%, negative = inhibition) at 10uM” value was found to be 12.7%.

With `COc1cccc(CC2(CO)CCCN(Cc3cc4ccccc4[nH]3)C2)c1` (stereo not shown), the “hERG current change (%, negative = inhibition) at 10uM” value is on record as -37.5%.

For the compound `CC[C@]12C=CCN3CCC4(c5cc(Br)c(OC)cc5N(C)C4[C@@](O)(C(=O)OC)[C@@H]1OC(C)=O)C32` (stereo partly shown), the “hERG current change (%, negative = inhibition) at 10uM” value came to 7.6%.

With `O=C(C1CCCN(S(=O)(=O)c2ccc(F)cc2)C1)N(Cc1cccs1)C1CC1` (stereo not shown), the “hERG current change (%, negative = inhibition) at 10uM” value is listed as -78.2%.

On to `Cc1ccc(CC(=O)N2CCN(C(=O)c3ccco3)CC2)cc1`, for which the “hERG current change (%, negative = inhibition) at 10uM” value is -7.76%.

As for `Cc1csc(=O)n1CC(=O)OCC(=O)c1ccc(Br)cc1`, the “hERG current change (%, negative = inhibition) at 10uM” value is recorded as -14%.

Turning to `Cc1ccc(S(=O)(=O)NCC(=O)N(CC2CCCO2)C(C(=O)NC2CCCCC2)C(C)C)cc1` (stereo not shown), the “hERG current change (%, negative = inhibition) at 10uM” value is -52.7%.

In the case of `Cc1cc(C)nc(NNS(=O)(=O)c2ccc(F)c(Cl)c2)n1`, the “hERG current change (%, negative = inhibition) at 10uM” value worked out at 0.38%.

For `CN1CCC(O)(c2ccccc2)C(C(=O)c2ccccc2)C1` (stereo not shown), the “hERG current change (%, negative = inhibition) at 10uM” value was found to be -2.34%.

For `COC(=O)c1cc(COC(=O)c2cccnc2SC)oc1C`, the “hERG current change (%, negative = inhibition) at 10uM” value is reported as -5.24%.

With `CC(=O)c1ccc(N2CCN(C(=O)/C=C/c3ccc4ccccc4n3)CC2)cc1`, the “hERG current change (%, negative = inhibition) at 10uM” value is -54.4%.

`O=C(c1ccc(-n2cnnn2)cc1)N1CCCCC1`: the “hERG current change (%, negative = inhibition) at 10uM” value is -24.1%.

With `O=C(NCc1cccs1)C1CCN(S(=O)(=O)c2ccc(Cl)cc2)CC1`, the “hERG current change (%, negative = inhibition) at 10uM” value is 4.41%.

As to `Cc1ccc2nc(N(CCCN(C)C)C(=O)c3sc4ccccc4c3Cl)sc2c1.Cl`, the “hERG current change (%, negative = inhibition) at 10uM” value turned out to be -29.9%.

`COc1ccc2cc1Oc1ccc(cc1)CC1c3c(cc(OC)c4c3Oc3cc5c(cc3O4)CCNC5C2)CCN1C` (stereo not shown): the “hERG current change (%, negative = inhibition) at 10uM” value was determined as 0.681%.

`CN(C(=O)CSc1nc2cc([N+](=O)[O-])ccc2n1-c1ccc(F)cc1)C1CCS(=O)(=O)C1` (stereo not shown): the “hERG current change (%, negative = inhibition) at 10uM” value is on record as 2.56%.

Consider `CCOC(=O)C1CCN(C2CC(=O)N(c3cccc(Cl)c3)C2=O)CC1` (stereo not shown), for which the “hERG current change (%, negative = inhibition) at 10uM” value amounted to -12%.

Turning to `CCOC(=O)c1cc(NC(=O)CN2CCCC2)cc(C(=O)OCC)c1`, the “hERG current change (%, negative = inhibition) at 10uM” value is on record as -16.2%.

`Cc1ccc(C2(C)NC(=O)N(CC(=O)Nc3ccccc3C(=O)N3CCCCC3)C2=O)cc1` (stereo not shown): the “hERG current change (%, negative = inhibition) at 10uM” value was determined as 6.74%.

`O=C(c1cc(-c2cccnc2)nc2ccccc12)N1CCN(S(=O)(=O)c2cccs2)CC1`: the “hERG current change (%, negative = inhibition) at 10uM” value is reported as -64.3%.

For the compound `O=C(COc1ccccc1Cl)NCCCNC(=O)c1ccco1`, the “hERG current change (%, negative = inhibition) at 10uM” value was 2.17%.

On to `O=C1NC(=O)N(c2ccccc2)C1=O`, for which the “hERG current change (%, negative = inhibition) at 10uM” value is on record as 19.9%.

For `COc1cccc(CN2CCN(Cc3nc4c(s3)CCCC4)CC2CCO)c1` (stereo not shown), the “hERG current change (%, negative = inhibition) at 10uM” value is listed as -48.5%.

As for `Clc1ccc(-c2c[n+](Cc3ccc(Br)cc3)c3n2CCCCC3)cc1.[Br-]`, the “hERG current change (%, negative = inhibition) at 10uM” value is on record as -66.4%.

`CCN(CC(=O)NCc1cccs1)C(=O)/C=C/c1ccc(Cl)c(Cl)c1`: the “hERG current change (%, negative = inhibition) at 10uM” value is -41.1%.

Turning to `CC1CN(CCOc2ccc(Cl)c(Cl)c2)CC(C)O1.O=C(O)C(=O)O` (stereo not shown), the “hERG current change (%, negative = inhibition) at 10uM” value is on record as -5.18%.

Turning to `CC1(C)N=C(N)NC(Nc2ccccc2Cl)=N1`, the “hERG current change (%, negative = inhibition) at 10uM” value is 20.9%.

Regarding `Br.Cn1c(=N)n(CC(=O)c2ccccc2)c2ccccc21`, the “hERG current change (%, negative = inhibition) at 10uM” value was determined as -12.4%.

Take `O=C(O)c1ccc(Cn2cc(Cl)cn2)cc1`: the “hERG current change (%, negative = inhibition) at 10uM” value stood at 18.7%.

Take `O=C(CNC(=O)c1ccccc1Cl)OC1CCOC1=O` (stereo not shown): the “hERG current change (%, negative = inhibition) at 10uM” value is given as 13.5%.

Turning to `O=C(NCC(c1cccnc1)N1CCN(c2ccc(F)cc2)CC1)c1ccc2c(c1)OCO2` (stereo not shown), the “hERG current change (%, negative = inhibition) at 10uM” value was -65.3%.

Take `CCOC(=O)C1(CCOc2ccccc2)CCN(Cc2cccc(-n3cccn3)c2)CC1`: the “hERG current change (%, negative = inhibition) at 10uM” value is listed as -79.3%.

Regarding `COc1ccc(CCN(C)Cc2nc(Cc3ccc(OC)c(OC)c3)no2)cc1OC`, the “hERG current change (%, negative = inhibition) at 10uM” value was 0.332%.

On to `CCc1nc(CN2CCN(Cc3ccc(F)c(F)c3)C(CCO)C2)c(C)[nH]1` (stereo not shown), for which the “hERG current change (%, negative = inhibition) at 10uM” value is 14.2%.

Consider `CCN(CC(=O)Nc1c(F)cccc1F)C(=O)CSc1ccc(F)cc1`, for which the “hERG current change (%, negative = inhibition) at 10uM” value stood at -14.3%.
